# According to PubChem BioAssay:
# Calls of active or inactive are those of the source. Rule as the data show it, unless noted: active = inhibition above about 28%; inactive = the rest.
# Tests used:
# [1] = target: Nuclear receptor coactivator 3 (Homo sapiens) (UniProt Q9Y6Q9); assay: SRC3 coactivator transcriptional activity inhibitors, confirmation, cell-based, luminescence, quadruplicate (AID 588792;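 active = mean inhibition over 43.08%, the solvent-only control mean plus 3 SD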;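 also: 0% = DMSO treated cells and 100% = gossypol at 36 µM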); settings: HEK293 GAL4-SRC3 luciferase reporter, at 3.6 µM, active compounds read high
# [2] = test system: transactivating tegument protein VP16 (Human herpesvirus 1), Gal4-VP16 luciferase reporter; assay: VP16 transactivation inhibitors, counter-screen for SRC3 inhibitor project, cell-based, luminescence, high throughput (AID 588794; in the data active = inhibition above about 30%); settings: mammalian cells, VP16-driven luciferase reporter luminescence; at 3.6 µM; active compounds read high
# [3] = target: Nuclear receptor coactivator 1 (Homo sapiens) (UniProt Q15788); assay: SRC1 coactivator transcriptional activity inhibitors, confirmation, cell-based, luminescence, quadruplicate (AID 588820;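 active = mean inhibition above 46.68%, the untreated control wells mean plus 3 SD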;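 also: 0% = DMSO wells and 100% = gossypol 36 µM treated wells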); settings: HEK293 GAL4-SRC1 luciferase reporter, at 3.6 µM, active compounds read high
# [4] = VP16 transactivation inhibitors, counter-screen for SRC1 inhibitor project, cell-based, luminescence, high throughput (AID 588824; in the data active = inhibition above about 25%); settings: cell-based VP16 transactivation luciferase luminescence; at 3.6 µM; active compounds read high
# [5] = StAR promoter reporter inhibitors, counter-screen for LRH-1 inverse agonist project, cell-based, luminescence, high throughput (AID 651611); settings: StAR promoter luciferase reporter counterscreen, at 3.6 µM, active compounds read high
# [6] = target: Nuclear receptor subfamily 5 group A member 2 (Homo sapiens) (UniProt O00482); assay: LRH-1 (NR5A2) inverse agonists, retest, confirmation, cell-based, luminescence (AID 651613; in the data active = inhibition above about 42%;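 also: HEK293T cells co-transfected with LRH-1 and StAR promoter luciferase reporter; 0% = vehicle wells and 100% = parental cells lacking receptor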); settings: cell-based LRH-1 luciferase reporter, inverse agonism; at 3.6 µM; active compounds read high
# [7] = target: Steroidogenic factor 1 (Homo sapiens) (UniProt Q13285); assay: SF1 (NR5A1) inverse agonists, counter-screen for LRH-1 inverse agonist project, cell-based, luminescence, high throughput (AID 651614; in the data active = inhibition above about 44%;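 also: cells cotransfected with StAR promoter reporter and SF1 expression vector; 0% = vehicle on cells with receptor and 100% = vehicle on cells lacking receptor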); settings: cell-based SF1 luciferase reporter, at 3.6 µM, active compounds read high
# [8] = VP16 transactivation reporter inhibitors, counter-screen for LRH-1 inverse agonist project, cell-based, luminescence, high throughput (AID 651615; in the data active = inhibition above about 33%); settings: Gal4-VP16 luciferase reporter cells, at 3.6 µM, active compounds read high
# [9] = test system: transactivating tegument protein VP16 (Human herpesvirus 1); assay: VP16 transactivation reporter inhibitors, counter-screen for SRC2 inhibitor project, cell-based, luminescence, single concentration (AID 652007; in the data active = inhibition above about 36%); settings: cell-based VP16 transactivation luciferase reporter, at 8.9 µM, active compounds read high
# [10] = target: Nuclear receptor coactivator 2 (Homo sapiens) (UniProt Q15596); assay: SRC2 coactivator transcriptional activity inhibitors, confirmation, cell-based, luminescence, HEK293, triplicate (AID 652008;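 active = mean inhibition above 46.5%, the solvent-only control mean plus 3 SD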;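 also: 0% = DMSO-treated cells and 100% = Gossypol at 36 µM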); settings: HEK293 GAL4-SRC2 luciferase reporter, at 8.9 µM, active compounds read high
# Nuclear receptor subfamily 5 group A member 2 (Homo sapiens), sequence (O00482 whole entry, looked up): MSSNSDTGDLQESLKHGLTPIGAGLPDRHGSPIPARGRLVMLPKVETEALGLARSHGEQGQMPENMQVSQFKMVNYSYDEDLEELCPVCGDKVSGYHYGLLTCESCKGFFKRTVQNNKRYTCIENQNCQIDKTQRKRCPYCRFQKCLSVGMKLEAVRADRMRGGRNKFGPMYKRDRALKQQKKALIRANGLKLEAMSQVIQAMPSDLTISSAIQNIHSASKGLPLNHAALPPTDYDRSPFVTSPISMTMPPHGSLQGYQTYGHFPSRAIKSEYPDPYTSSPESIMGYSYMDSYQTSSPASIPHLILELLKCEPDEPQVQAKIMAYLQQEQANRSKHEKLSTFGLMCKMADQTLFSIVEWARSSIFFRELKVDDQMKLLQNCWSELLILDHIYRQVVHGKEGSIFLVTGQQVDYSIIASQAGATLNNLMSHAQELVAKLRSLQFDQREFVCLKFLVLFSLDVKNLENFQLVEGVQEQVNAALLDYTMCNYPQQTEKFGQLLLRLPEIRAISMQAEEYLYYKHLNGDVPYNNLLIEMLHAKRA
# Nuclear receptor coactivator 3 (Homo sapiens), sequence (Q9Y6Q9 whole entry, looked up, the tested form may be a part): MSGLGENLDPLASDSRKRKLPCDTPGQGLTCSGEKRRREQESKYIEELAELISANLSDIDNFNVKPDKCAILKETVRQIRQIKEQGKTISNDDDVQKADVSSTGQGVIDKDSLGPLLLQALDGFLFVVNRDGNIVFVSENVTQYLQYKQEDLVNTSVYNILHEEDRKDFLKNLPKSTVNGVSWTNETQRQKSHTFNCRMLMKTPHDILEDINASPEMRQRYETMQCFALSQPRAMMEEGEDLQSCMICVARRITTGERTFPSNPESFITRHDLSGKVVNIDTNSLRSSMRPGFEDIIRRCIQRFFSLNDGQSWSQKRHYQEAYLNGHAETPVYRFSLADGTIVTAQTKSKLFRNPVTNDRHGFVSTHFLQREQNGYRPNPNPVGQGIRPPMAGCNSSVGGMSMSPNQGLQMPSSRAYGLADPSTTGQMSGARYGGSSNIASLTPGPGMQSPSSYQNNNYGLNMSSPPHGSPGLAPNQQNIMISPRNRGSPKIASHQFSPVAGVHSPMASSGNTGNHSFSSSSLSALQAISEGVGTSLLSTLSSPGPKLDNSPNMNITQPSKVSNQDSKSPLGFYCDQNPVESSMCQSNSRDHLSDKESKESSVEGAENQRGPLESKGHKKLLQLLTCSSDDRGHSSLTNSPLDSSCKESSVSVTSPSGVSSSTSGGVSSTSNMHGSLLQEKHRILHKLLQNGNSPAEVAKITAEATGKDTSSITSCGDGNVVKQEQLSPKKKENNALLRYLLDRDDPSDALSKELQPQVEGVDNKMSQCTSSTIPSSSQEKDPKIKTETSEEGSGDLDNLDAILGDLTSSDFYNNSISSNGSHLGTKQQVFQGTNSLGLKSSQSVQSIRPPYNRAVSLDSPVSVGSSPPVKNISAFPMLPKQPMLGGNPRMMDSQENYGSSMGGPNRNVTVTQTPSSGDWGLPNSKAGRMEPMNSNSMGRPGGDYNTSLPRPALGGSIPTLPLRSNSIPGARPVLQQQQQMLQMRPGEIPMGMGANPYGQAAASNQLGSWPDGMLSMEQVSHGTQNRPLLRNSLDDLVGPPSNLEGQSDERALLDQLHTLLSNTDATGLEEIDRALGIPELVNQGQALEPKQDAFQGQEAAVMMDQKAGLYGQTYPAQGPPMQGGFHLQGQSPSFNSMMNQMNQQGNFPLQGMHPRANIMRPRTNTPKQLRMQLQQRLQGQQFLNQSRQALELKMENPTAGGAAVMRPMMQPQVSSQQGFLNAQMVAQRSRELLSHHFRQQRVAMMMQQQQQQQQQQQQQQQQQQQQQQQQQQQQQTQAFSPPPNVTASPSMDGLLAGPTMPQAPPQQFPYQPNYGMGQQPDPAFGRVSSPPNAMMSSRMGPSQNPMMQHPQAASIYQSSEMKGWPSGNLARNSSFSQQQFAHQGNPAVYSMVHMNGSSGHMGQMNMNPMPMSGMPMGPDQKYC
# Nuclear receptor coactivator 1 (Homo sapiens), sequence (Q15788 whole entry, looked up, the tested form may be a part): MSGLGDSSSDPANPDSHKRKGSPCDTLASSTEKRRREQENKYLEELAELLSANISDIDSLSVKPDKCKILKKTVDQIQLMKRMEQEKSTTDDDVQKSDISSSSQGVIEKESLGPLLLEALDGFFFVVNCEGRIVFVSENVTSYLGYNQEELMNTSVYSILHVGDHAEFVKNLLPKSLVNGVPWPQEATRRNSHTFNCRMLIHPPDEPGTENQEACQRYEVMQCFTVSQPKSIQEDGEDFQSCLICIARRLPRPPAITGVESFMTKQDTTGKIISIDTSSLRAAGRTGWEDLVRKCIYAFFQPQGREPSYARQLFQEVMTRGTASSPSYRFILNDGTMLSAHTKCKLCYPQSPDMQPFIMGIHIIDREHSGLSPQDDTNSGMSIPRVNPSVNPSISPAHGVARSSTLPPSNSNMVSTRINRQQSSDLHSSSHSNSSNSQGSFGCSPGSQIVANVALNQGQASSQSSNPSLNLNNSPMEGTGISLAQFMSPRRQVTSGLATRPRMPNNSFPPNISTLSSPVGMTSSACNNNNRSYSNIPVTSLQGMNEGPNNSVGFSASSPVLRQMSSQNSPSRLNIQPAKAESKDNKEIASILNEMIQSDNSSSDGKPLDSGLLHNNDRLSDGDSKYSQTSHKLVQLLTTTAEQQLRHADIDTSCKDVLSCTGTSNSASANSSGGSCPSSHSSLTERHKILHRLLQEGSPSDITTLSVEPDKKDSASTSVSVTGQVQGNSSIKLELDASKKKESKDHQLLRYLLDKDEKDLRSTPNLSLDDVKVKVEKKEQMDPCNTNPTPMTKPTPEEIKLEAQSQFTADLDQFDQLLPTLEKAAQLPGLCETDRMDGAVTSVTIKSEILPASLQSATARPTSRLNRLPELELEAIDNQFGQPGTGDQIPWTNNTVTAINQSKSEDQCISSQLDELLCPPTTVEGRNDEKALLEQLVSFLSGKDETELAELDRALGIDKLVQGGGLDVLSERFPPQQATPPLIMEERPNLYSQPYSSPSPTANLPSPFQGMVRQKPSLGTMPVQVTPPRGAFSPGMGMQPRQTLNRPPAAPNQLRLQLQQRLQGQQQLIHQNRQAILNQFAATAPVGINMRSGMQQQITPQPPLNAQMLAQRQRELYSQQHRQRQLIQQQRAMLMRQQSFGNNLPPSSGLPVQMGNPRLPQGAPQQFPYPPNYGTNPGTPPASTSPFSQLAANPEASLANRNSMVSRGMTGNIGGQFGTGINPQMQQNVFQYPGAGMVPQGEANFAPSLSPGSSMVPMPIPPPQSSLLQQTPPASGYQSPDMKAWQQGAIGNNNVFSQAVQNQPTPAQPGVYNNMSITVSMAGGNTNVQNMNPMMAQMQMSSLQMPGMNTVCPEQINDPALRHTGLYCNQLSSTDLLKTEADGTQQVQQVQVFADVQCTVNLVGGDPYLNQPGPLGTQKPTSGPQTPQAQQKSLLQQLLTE
# Steroidogenic factor 1 (Homo sapiens), sequence (Q13285 whole entry, looked up, the tested form may be a part): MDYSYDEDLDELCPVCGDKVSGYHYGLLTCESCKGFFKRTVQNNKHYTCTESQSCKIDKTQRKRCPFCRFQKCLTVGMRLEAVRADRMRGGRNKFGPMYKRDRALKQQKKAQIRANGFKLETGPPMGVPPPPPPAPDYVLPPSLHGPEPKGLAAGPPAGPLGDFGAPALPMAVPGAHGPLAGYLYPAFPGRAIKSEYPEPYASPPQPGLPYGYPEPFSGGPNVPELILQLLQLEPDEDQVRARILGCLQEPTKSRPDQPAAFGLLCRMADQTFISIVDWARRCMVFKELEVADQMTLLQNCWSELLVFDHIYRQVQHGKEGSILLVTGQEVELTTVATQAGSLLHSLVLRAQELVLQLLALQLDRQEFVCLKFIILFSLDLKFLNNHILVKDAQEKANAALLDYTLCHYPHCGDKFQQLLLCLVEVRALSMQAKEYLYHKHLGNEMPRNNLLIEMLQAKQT
Structure (SMILES),inhibition [1],inhibition [2],inhibition [3],inhibition [4],inhibition [5],inhibition [6],inhibition [7],inhibition [8],inhibition [9],inhibition [10]
O=C(COC(=O)c1ccc[nH]c1=O)Nc1ccc(N2CCCCC2)cc1,54.4% (active),20.8% (inactive),42.2% (inactive),5.72% (inactive),42.1% (active),55% (active),41% (inactive),6.65% (inactive),45.1% (active),90.5% (active)
CCOC(=O)c1ccc(NC(=O)c2ccc(C)c(S(=O)(=O)N3CCOCC3)c2)cc1,31.4% (inactive),47.9% (active),3.47% (inactive),54.1% (active),65.1% (active),50.5% (active),66.5% (active),66% (active),47.4% (active),33.8% (inactive)
CCCc1ccc(-c2ccc(/C=C/C(=O)O)cc2)nc1,76% (active),71.9% (active),70.6% (active),67.7% (active),77.9% (active),85.6% (active),76.9% (active),68.6% (active),85.7% (active),94.6% (active)
COc1ccc(/C=C2\SC(=O)N(CCCC(=O)Nc3cc(Cl)ccc3C(=O)O)C2=O)cc1,86.5% (active),77% (active),75.5% (active),70.3% (active),83.7% (active),94% (active),82% (active),75.7% (active),93.9% (active),97.8% (active)
Cc1cc(C)c2c(N)c(C(=O)Nc3ncc(C)s3)sc2n1,49.7% (active),34.4% (active),-42.2% (inactive),24.3% (inactive),36.9% (active),14.3% (inactive),55.7% (active),4.69% (inactive),55.6% (active),77.2% (active)
O=C(O)c1ccc(N/N=C/c2ccc3nccnc3c2)cc1,17.8% (inactive),10.9% (inactive),-44.9% (inactive),10.3% (inactive),48.4% (active),21.4% (inactive),61% (active),14.8% (inactive),42.2% (active),75.5% (active)
Cc1ccc(C(=O)Nc2sc(C)c(-c3ccccc3)c2C(N)=O)cc1[N+](=O)[O-],64% (active),50% (active),29.8% (inactive),22.4% (inactive),47.7% (active),-41.3% (inactive),38.9% (inactive),10.9% (inactive),71.9% (active),74.1% (active)
COc1cccc(/C=N/NC(=O)c2c(-c3ccccc3)noc2C)c1O,38.4% (inactive),37.1% (active),24.8% (inactive),34.6% (active),68.8% (active),52.1% (active),64.6% (active),67.5% (active),2.72% (inactive),33.1% (inactive)
S=C(NCCCCN(Cc1ccc(Cl)cc1)c1ccc(Br)cn1)NCCCc1cnc[nH]1,93.1% (active),72.5% (active),76.5% (active),60.9% (active),90.1% (active),103% (active),96.7% (active),86.5% (active),23.1% (inactive),54.5% (active)
COc1ccc(CC2C(=O)NC(C)C(=O)N(C)C3Cc4ccc(cc4)Oc4cc(ccc4O)CC(C(=O)NC(C)C(=O)NC(C)C(=O)N2C)N(C)C3=O)cc1 (stereo not given),97.6% (active),96.4% (active),90.6% (active),95% (active),96% (active),110% (active),98.6% (active),97.2% (active),82.2% (active),76.9% (active)
O=C(NN=Cc1c(O)ccc2ccccc12)c1ccncc1,77% (active),70.6% (active),65.6% (active),65.3% (active),87.4% (active),104% (active),89.8% (active),77.4% (active),-16.9% (inactive),38% (inactive)
Cc1cc(C(=O)Nc2ccc(Cl)cc2)c(C)n1-c1ccccc1,74.9% (active),69.7% (active),60.1% (active),50.3% (active),70% (active),38% (inactive),71.7% (active),55.4% (active),82.5% (active),85.7% (active)
Cc1ccc(Nc2nc(N)nc(CCl)n2)c(C)c1,74% (active),32.8% (active),38.6% (inactive),28.1% (active),20% (inactive),58.7% (active),29.4% (inactive),56% (active),-27.8% (inactive),40.4% (inactive)
COc1ccccc1-c1nnc(Sc2nc([N+](=O)[O-])nn2C)o1,58.5% (active),32.7% (active),18.7% (inactive),36.4% (active),59.9% (active),62% (active),38.3% (inactive),64.1% (active),46.1% (active),65.3% (active)
COC(=O)c1ccc2nc(Nc3nc4c(F)cc(F)cc4s3)sc2c1,23.9% (inactive),40.6% (active),-34.6% (inactive),36.7% (active),28.2% (active),-92.1% (inactive),25.5% (inactive),-29.2% (inactive),-2.64% (inactive),61.1% (active)
CC(C)(C)c1ccc(C(=O)O/N=C(\N)c2ccccn2)cc1,85.4% (active),77.2% (active),64.9% (active),67.5% (active),61.1% (active),45.8% (active),58.5% (active),62.5% (active),83.1% (active),94.4% (active)
O=C(O)c1ccccc1C(=O)Nc1ccc(Oc2cccc3ccccc23)cc1,26% (inactive),32.2% (active),28% (inactive),21.7% (inactive),34.5% (active),29.8% (inactive),57% (active),13.4% (inactive),77.6% (active),75.2% (active)
O=C(CN1C(=O)c2ccccc2S1(=O)=O)c1ccc2c(c1)OCCO2,87.8% (active),89.7% (active),64% (active),84.8% (active),85.1% (active),86.3% (active),84.5% (active),84.4% (active),91.4% (active),95.2% (active)
Cc1ccc(NC(=O)O/N=C/c2c(C)nn(C(C)(C)C)c2C)cc1Cl,90.4% (active),88% (active),87.3% (active),85.3% (active),88.2% (active),93% (active),89.2% (active),86.5% (active),94.6% (active),98.3% (active)
COc1cc(SC)ccc1C(=O)Nc1nc2ccccc2[nH]1,92.1% (active),90% (active),85.9% (active),89.4% (active),95.1% (active),103% (active),96.5% (active),92.6% (active),96.4% (active),99.5% (active)
S=C(Nc1ccccc1)Nc1ccc(OCc2ccc(Cl)cc2Cl)cc1,46.7% (active),25.4% (inactive),43.6% (inactive),24.4% (inactive),63.4% (active),72.3% (active),59.5% (active),39.4% (active),83.7% (active),93.9% (active)
Nc1cc2ccncc2c2ccccc12,72% (active),51.6% (active),68.9% (active),47.8% (active),8.54% (inactive),75.6% (active),63.2% (active),72.3% (active),22.2% (inactive),43.4% (inactive)
C(=NN1CCCCCC1)c1ccc2ccccc2n1,88.6% (active),82.8% (active),68.3% (active),72.1% (active),87.8% (active),67% (active),87% (active),70.8% (active),92.4% (active),94.9% (active)
COc1cccc(NC(=O)CSc2nnc(-c3cc(C)n(-c4ccccc4)c3C)o2)c1,46.8% (active),23.3% (inactive),3.49% (inactive),-14.5% (inactive),-29.8% (inactive),-55.2% (inactive),-12.4% (inactive),-23.9% (inactive),11% (inactive),48.5% (active)
O=C(CC1CS(=O)(=O)CC1CC(=O)Nc1ccc2c(c1)OCCO2)Nc1ccc2c(c1)OCCO2 (stereo not given),37.1% (inactive),-5.19% (inactive),-14.1% (inactive),-21.8% (inactive),-26.2% (inactive),-91.7% (inactive),-43.4% (inactive),-53.8% (inactive),46.5% (active),57% (active)
Cc1cc(C)c(C(=O)/C=C/c2cccc3ccccc23)c(=O)[nH]1,72.8% (active),56.7% (active),55.2% (active),63.5% (active),94% (active),110% (active),97.8% (active),94.3% (active),47.2% (active),65.3% (active)
O=C(NCCc1ccccc1F)c1ccc2c(c1)OCCO2,67.2% (active),57.6% (active),-11.5% (inactive),54.6% (active),65.5% (active),55.3% (active),72.4% (active),60.5% (active),74.1% (active),89.9% (active)
NC(=S)NN=C1c2cc(OCCN3CCOCC3)ccc2-c2ccc(OCCN3CCOCC3)cc21,53.8% (active),68.8% (active),8.8% (inactive),65.2% (active),89.9% (active),96.3% (active),82.2% (active),91.7% (active),68.6% (active),58.9% (active)
O=C(CCCN1C(=O)/C(=C/c2ccccc2Cl)SC1=S)NNC(=O)c1ccccc1Cl,58% (active),31.3% (active),40% (inactive),40.9% (active),54.6% (active),55.1% (active),46.8% (active),45% (active),80.7% (active),87.5% (active)
COc1ccc([C@@]23Oc4cc(OC)cc(OC)c4[C@]2(O)[C@H](O)[C@H](C(=O)N(C)C)[C@H]3c2ccccc2)cc1,95.7% (active),93.7% (active),85.6% (active),92.9% (active),97.6% (active),111% (active),99.3% (active),98.2% (active),56.2% (active),68.6% (active)
